Among the data in PubChem BioAssay (EPA / NIEHS) are outcome and AC50 values, retold here.

In assay [1] the target is CCAAT/enhancer-binding protein beta (Homo sapiens) (UniProt P17676). Briefly: ATG_C_EBP_CIS: Attagene CIS-FACTORIAL HepG2 Assay for human CCAAT/Enhancer Binding Protein (C/EBP) beta (AID 2282927). The note with it: HepG2 Attagene cis-factorial transcription factor reporter; actives raise or lower the signal. In a few lines:
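Transiently transfected HepG2 (MRTU library, endogenous TF-driven promoters); 24 h dosing; total RNA → oligo(dT) RT → PCR → 6-FAM primer extension → HpaI digest → CE; fit bidirectionally vs DMSO.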

Assay [2] in a line: ATG_CMV_CIS: Attagene CIS-FACTORIAL HepG2 Assay for human CMV (Internal Marker) (AID 2282928).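 Note: endpoint acts as a background internal control marker rather than a target.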 The note with it: HepG2 CMV promoter reporter, transcription factor profiling; actives raise or lower the signal. In a few lines: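 Fluorescence intensity of RT-PCR-derived reporter fragments, resolved by capillary electrophoresis, gives the signal. HepG2 liver cells bearing transfected cis-element reporters were treated 24 h; activity in either direction was fit relative to DMSO-treated controls.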

Assay [3] in a line: ATG_DR4_LXR_CIS: Attagene CIS-FACTORIAL HepG2 Assay for human Liver X Receptor (LXR), DR4 submotif (AID 2282929). The note with it: HepG2 Attagene DR4 cis-reporter, mRNA transcription; actives raise or lower the signal. In a few lines:
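HepG2, transient MRTU transfection, cis-element (DR4) promoter; 24 h compound exposure; total RNA → oligo(dT) RT → PCR → 6-FAM primer extension → HpaI cut → CE. Gain/loss vs DMSO, bidirectional fit.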

The target of assay [4] is Aryl hydrocarbon receptor (Homo sapiens) (UniProt P35869). Nature of the assay: ATG_Ahr_CIS: Attagene CIS-FACTORIAL HepG2 Assay for human Aryl Hydrocarbon Receptor (Ahr) (AID 2282930). As to conditions: HepG2 AhR cis-factorial reporter transcription; actives raise or lower the signal. In a few lines: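 Read-out: reporter mRNA quantified by RT-PCR with fluorescent primer extension and capillary electrophoresis. Human HepG2 liver cells carried transfected cis-promoter reporter units and were exposed to chemical for 24 h; gain or loss fitted relative to DMSO.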
Aryl hydrocarbon receptor (Homo sapiens), sequence (P35869 whole entry, looked up): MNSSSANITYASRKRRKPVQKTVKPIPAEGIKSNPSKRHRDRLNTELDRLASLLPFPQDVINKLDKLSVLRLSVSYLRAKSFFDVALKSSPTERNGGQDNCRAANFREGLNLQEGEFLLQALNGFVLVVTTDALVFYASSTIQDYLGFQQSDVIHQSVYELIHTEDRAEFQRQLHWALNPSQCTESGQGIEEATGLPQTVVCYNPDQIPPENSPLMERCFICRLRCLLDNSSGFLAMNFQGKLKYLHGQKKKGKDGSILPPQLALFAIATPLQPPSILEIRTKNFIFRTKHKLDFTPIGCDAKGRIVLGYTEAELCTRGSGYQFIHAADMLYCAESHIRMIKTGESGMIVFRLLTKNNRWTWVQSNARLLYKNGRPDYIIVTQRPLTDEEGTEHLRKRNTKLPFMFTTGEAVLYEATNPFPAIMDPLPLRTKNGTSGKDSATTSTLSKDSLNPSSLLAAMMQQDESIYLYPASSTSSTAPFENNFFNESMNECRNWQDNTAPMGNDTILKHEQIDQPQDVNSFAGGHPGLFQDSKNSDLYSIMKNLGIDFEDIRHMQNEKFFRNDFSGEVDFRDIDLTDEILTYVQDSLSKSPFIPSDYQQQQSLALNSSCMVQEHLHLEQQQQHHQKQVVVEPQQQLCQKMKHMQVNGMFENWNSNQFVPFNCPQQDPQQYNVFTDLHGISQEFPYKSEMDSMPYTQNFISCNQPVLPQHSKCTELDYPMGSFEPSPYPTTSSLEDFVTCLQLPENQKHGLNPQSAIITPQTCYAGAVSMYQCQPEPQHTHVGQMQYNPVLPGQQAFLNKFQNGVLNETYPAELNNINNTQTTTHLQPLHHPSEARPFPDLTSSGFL

Assay [5] can be described thus: ATG_AP_1_CIS: Attagene CIS-FACTORIAL HepG2 Assay for human Activator Protein 1 (AP-1) (AID 2282931). The note with it: HepG2 Attagene cis-factorial AP-1 reporter mRNA; actives raise or lower the signal. In a few lines: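 Transient MRTU transfection of HepG2 → 24 h chemical treatment → RNA isolation, RT-PCR, 6-FAM labelling, HpaI digest → capillary electrophoresis. Fit: bidirectional, DMSO negative control.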

A short description of assay [6]: ATG_AP_2_CIS: Attagene CIS-FACTORIAL HepG2 Assay for human Activator Protein 2 (AP-2) (AID 2282932). As to conditions: HepG2 AP-2 cis-reporter, Attagene transcription factor profiling; actives raise or lower the signal. In a few lines:
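Read-out: fluorescent reporter mRNA via RT-PCR and capillary electrophoresis, 24 h post-dose in transiently transfected HepG2. Endogenous factors drive cis-promoter reporters; gain or loss of signal fitted bidirectionally against DMSO.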

Assay [7] is described as follows: ATG_BRE_CIS: Attagene CIS-FACTORIAL HepG2 Assay for human Bone Morphogenetic Protein (BMP) Response Element (BRE) (AID 2282933). The note with it: HepG2 BMP response element reporter, Attagene transcription factor profiling; actives raise or lower the signal. In a few lines:
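Endogenous transcription factor activity read in transiently transfected HepG2 cells after 24 h chemical exposure. Bidirectional curve fitting against DMSO; readout is reporter transcript level by RT-PCR with capillary electrophoresis of labelled products.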

The target of assay [8] is Retinoic acid receptor alpha (Homo sapiens) (UniProt P10276). Nature of the assay: ATG_DR5_RAR_CIS: Attagene CIS-FACTORIAL HepG2 Assay for human Retinoic Acid Receptor Alpha (RARE), DR5 submotif (AID 2282934). The note with it: HepG2 Attagene cis-factorial RARE DR5 reporter, mRNA; actives raise or lower the signal. In a few lines: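 Read-out: DR5-driven reporter transcript measured by RT-PCR, 6-FAM primer extension, HpaI digest and capillary electrophoresis. Human HepG2 liver cells carry transiently transfected cis-element reporter constructs; dosing lasts 24 h. Gain or loss of signal fitted against DMSO baseline.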
Retinoic acid receptor alpha (Homo sapiens), sequence (P10276 whole entry, looked up): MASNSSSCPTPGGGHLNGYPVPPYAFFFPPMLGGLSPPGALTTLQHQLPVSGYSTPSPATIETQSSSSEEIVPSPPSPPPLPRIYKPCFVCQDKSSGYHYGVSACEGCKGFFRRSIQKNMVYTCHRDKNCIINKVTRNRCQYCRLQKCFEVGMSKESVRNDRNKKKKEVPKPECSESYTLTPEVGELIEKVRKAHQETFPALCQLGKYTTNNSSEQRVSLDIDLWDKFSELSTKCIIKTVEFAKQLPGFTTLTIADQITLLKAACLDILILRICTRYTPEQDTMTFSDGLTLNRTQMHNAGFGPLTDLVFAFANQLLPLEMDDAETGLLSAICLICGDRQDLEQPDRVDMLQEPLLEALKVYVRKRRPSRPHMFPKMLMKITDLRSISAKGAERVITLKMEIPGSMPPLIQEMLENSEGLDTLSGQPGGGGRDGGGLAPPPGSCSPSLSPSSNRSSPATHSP

For assay [9], the target named is Transcription factor E2F1 (Homo sapiens) (UniProt Q01094). Nature of the assay: ATG_E2F_CIS: Attagene CIS-FACTORIAL HepG2 Assay for human E2F Transcription Factor 1 (AID 2282935). As to conditions: HepG2 Attagene cis-reporter, E2F reporter RNA transcripts; actives raise or lower the signal. In a few lines: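 Transient MRTU transfection of HepG2; 24 h compound exposure; RNA → oligo(dT) RT → PCR → FAM label → HpaI cut → CE fluorescence. Gain/loss of signal fit against DMSO.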
Transcription factor E2F1 (Homo sapiens), sequence (Q01094 whole entry, looked up): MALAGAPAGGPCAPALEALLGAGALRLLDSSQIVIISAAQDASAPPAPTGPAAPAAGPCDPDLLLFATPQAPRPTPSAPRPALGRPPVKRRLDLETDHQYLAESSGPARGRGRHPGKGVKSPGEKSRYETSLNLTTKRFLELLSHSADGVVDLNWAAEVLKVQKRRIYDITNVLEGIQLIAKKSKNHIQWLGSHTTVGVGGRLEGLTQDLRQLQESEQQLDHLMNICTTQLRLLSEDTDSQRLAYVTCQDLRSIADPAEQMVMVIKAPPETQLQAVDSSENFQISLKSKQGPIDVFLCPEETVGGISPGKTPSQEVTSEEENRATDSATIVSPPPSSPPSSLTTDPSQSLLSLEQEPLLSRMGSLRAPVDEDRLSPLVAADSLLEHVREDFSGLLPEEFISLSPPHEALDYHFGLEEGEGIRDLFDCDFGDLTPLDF

Assay [10] can be described thus: ATG_E_Box_CIS: Attagene CIS-FACTORIAL HepG2 Assay for human Enhancer Box (E-box) (AID 2282936). The note with it: HepG2 E-box cis-reporter transcription, actives raise or lower the signal. In a few lines: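 Transiently transfected HepG2, endogenous TF-driven reporters, 24 h dosing. Readout: RT-PCR plus capillary electrophoresis of fluorescent reporter fragments. Gain or loss of signal fitted bidirectionally against DMSO baseline.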

Assay [11] is described as follows: ATG_M_61_CIS: Attagene CIS-FACTORIAL HepG2 Assay for M61 Transcription Factor (Internal Marker) (AID 2282937). As to conditions: HepG2 Attagene CIS-FACTORIAL M61 internal marker reporter; actives raise or lower the signal. In a few lines: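 Human liver HepG2, transient MRTU transfection (cis promoter elements), 24 h compound. Total RNA → oligo(dT) RT → PCR → FAM label → HpaI → CE. Internal background marker; bidirectional fitting, DMSO = baseline.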

The nature of assay [12]: ATG_EGR_CIS: Attagene CIS-FACTORIAL HepG2 Assay for human Early Growth Response 1 (EGR1) (AID 2282938). The note with it: HepG2 Attagene CIS-FACTORIAL EGR reporter mRNA; actives raise or lower the signal. In a few lines: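 Transient transfection of human HepG2 with multiple cis-regulated reporter units, chemical exposure 24 h, total RNA isolated. Reverse transcription, PCR, fluorescent labelling and capillary electrophoresis quantify reporter transcripts; activity fitted bidirectionally against DMSO.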

Assay [13] is described as follows: ATG_M_19_CIS: Attagene CIS-FACTORIAL HepG2 Assay for M19 Transcription Factor (Internal Marker) (AID 2282939). As to conditions: HepG2 Attagene CIS-FACTORIAL M19 internal marker reporter; actives raise or lower the signal. In a few lines: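 Internal marker readout, fitted in both directions against DMSO, from HepG2 cells carrying transfected cis-element reporter constructs; RT-PCR and capillary electrophoresis of reporter mRNA after 24 h exposure.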

Assay [14] is described as follows: ATG_ERE_CIS: Attagene CIS-FACTORIAL HepG2 Assay for Estrogen Response Element (ERE) (AID 2282940). As to conditions: HepG2 ERE cis-reporter, Attagene RNA transcript; actives raise or lower the signal. In a few lines: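 After 24 h compound treatment, RNA from transfected HepG2 cells was reverse-transcribed, reporter cDNA PCR-amplified, FAM-labelled, HpaI-cut and resolved by capillary electrophoresis. ERE-driven cis reporter transcripts reflect endogenous factors; gain or loss scored against DMSO.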

The nature of assay [15]: ATG_Ets_CIS: Attagene CIS-FACTORIAL HepG2 Assay for human Erythroblast Transformation Specific (ETS) (AID 2282941). As to conditions: HepG2 ETS cis-reporter transcription, actives raise or lower the signal. In a few lines: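 Multiplexed reporter transcript profiling: HepG2, 24 h treatment, total RNA to cDNA, PCR, 6-FAM labelling, HpaI cut, capillary electrophoresis. Gain- or loss-of-signal fitted against DMSO.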

The target of assay [16] is Hepatocyte nuclear factor 3-beta (Homo sapiens) (UniProt Q9Y261). Nature of the assay: ATG_FoxA2_CIS: Attagene CIS-FACTORIAL HepG2 Assay for human Forkhead box A2 (FOXA2) (AID 2282942). As to conditions: HepG2 cis-reporter transcription factor activity, 24 h; actives raise or lower the signal. In a few lines:
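Transient MRTU transfection of HepG2 liver cells; 24 h treatment; total RNA → oligo(dT) RT → PCR → FAM primer extension → HpaI cut → CE. Bidirectional fit vs DMSO.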

Assay [17] in a line: ATG_FoxO_CIS: Attagene CIS-FACTORIAL HepG2 Assay for human Forkhead box O (FoxO) (AID 2282943). As to conditions: HepG2 Attagene cis-reporter, FoxO element, mRNA; actives raise or lower the signal. In a few lines: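 Read-out: fluorescence of 6-FAM-labelled reporter cDNA fragments resolved by capillary electrophoresis. Transiently transfected HepG2 cells were dosed for 24 h; activity fitted in both directions relative to DMSO controls.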

Assay [18] can be described thus: ATG_GATA_CIS: Attagene CIS-FACTORIAL HepG2 Assay for human GATA Binding Protein (AID 2282944). The note with it: HepG2 GATA cis-element reporter, Attagene multiplex mRNA; actives raise or lower the signal. In a few lines: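 Reporter transcripts from a GATA cis-regulated unit, among multiplexed reporters in transfected HepG2 cells, were measured by RT-PCR with capillary electrophoresis after 24 h dosing. Induction or loss scored relative to DMSO.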

The nature of assay [19]: ATG_GLI_CIS: Attagene CIS-FACTORIAL HepG2 Assay for human Zinc Finger Protein GLI1 (AID 2282945). As to conditions: HepG2, Attagene cis-factorial reporter mRNA, GLI element; actives raise or lower the signal. In a few lines: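 Transiently transfected HepG2 cells report endogenous transcription factor activity via cis-element-driven reporter units. After 24 h compound exposure, reporter mRNA was measured by RT-PCR with capillary electrophoresis; bidirectional fitting against DMSO baseline.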

Assay [20] has as its target Bile acid receptor (Homo sapiens) (UniProt Q96RI1). Briefly: ATG_IR1_CIS: Attagene CIS-FACTORIAL HepG2 Assay for human Nuclear Receptor Subfamily 1 Group H Member 4 (NR1H4), IR1 submotif (AID 2282946). As to conditions: IR1 reporter transcription, actives raise or lower the signal. In a few lines: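 Fluorescence of capillary-separated, HpaI-digested RT-PCR reporter products gave IR1-element mRNA induction in HepG2 cells 24 h after dosing. Endogenous transcription factors drove the cis-regulated reporters; activity was fitted bidirectionally against DMSO.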

The source made the active and inactive calls. Rule for the calls: active = hit-call score of the fitted dose curve at least 0.9, where 1 is the maximum; inactive = score below 0.9.

Bile acid receptor (Homo sapiens), sequence (Q96RI1 whole entry, looked up): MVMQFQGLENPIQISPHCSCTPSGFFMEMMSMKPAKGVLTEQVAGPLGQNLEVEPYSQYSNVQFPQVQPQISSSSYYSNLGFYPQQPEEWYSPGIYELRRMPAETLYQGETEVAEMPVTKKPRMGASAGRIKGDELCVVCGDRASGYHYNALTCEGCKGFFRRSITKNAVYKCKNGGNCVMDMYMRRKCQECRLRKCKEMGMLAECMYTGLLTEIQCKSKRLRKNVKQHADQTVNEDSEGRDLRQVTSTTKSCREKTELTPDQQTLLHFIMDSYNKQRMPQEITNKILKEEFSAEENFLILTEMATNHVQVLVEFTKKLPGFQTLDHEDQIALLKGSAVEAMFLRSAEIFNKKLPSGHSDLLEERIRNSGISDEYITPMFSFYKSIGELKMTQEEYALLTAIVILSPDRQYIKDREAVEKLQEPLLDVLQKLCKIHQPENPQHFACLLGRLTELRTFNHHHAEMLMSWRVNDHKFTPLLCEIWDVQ
CCAAT/enhancer-binding protein beta (Homo sapiens), sequence (P17676 whole entry, looked up): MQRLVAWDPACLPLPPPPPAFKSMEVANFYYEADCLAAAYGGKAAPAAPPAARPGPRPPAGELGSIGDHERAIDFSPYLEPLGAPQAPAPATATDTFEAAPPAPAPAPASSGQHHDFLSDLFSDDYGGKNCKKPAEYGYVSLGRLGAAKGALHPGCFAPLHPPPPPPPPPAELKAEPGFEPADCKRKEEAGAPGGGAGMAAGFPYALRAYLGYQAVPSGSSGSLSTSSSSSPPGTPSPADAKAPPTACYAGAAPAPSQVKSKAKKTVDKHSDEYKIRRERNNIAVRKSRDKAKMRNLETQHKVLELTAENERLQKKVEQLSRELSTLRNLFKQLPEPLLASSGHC
Hepatocyte nuclear factor 3-beta (Homo sapiens), sequence (Q9Y261 whole entry, looked up): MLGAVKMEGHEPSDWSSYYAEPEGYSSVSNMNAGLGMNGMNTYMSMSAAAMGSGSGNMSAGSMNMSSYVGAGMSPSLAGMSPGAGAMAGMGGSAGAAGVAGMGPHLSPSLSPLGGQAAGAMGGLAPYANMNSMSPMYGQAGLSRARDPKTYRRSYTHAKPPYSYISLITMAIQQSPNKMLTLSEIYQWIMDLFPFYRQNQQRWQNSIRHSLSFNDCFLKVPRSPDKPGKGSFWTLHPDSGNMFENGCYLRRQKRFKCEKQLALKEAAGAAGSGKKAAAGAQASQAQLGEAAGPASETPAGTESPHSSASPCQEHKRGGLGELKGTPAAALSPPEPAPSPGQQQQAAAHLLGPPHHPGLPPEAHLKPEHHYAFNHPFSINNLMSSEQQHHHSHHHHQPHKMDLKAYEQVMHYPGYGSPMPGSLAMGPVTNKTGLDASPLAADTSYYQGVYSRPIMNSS

`CCCN(CCC)c1c([N+](=O)[O-])cc(C(F)(F)F)c(N)c1[N+](=O)[O-]`: the result in assay [1], in [6], in assay [8], in assay [9], in [10] and in [11] was inactive. For the same compound, the result in assay [12], in assay [13], in [14], in assay [15], in assay [16] and in assay [18] was inactive. Further, the call in assay [19] and in assay [20] was inactive. For the same compound, the AC50 in [2] is 24.5 µM (active); in assay [3], 6.65 µM (active); in assay [4], 28.9 µM (active); in [5], 63 µM (active); in assay [7], 36.1 µM (active); in [17], 50 µM (active).

For the compound `O=C(c1ccc(O)cc1O)c1ccc(O)cc1O`, the result in assay [1], in assay [3], in assay [4], in assay [5], in [7] and in [8] was inactive. The compound was classed as inactive in assay [9], in assay [10], in assay [11], in assay [12], in [13] and in assay [15]. Moreover, the outcome in assay [16], in assay [17], in [18], in assay [19] and in assay [20] was inactive. Besides, the values for the AC50 in [2] and in assay [14] were 80.5 µM (active) [middle of 4 runs] and 843 nM (active) [middle of 4 runs], respectively.

For `CCOC(=O)NCCOc1ccc(Oc2ccccc2)cc1`, the AC50 in assay [1] is 13.4 µM (active); in [2], 13.1 µM (active); in [3], 89.6 µM (active); in assay [7], 27.9 µM (active); in assay [12], 50 µM (active); in assay [14], 12.6 µM (active). Further, the half-maximal activity concentration (AC50) in assay [20] is 88.9 µM (active). Further, the compound was classed as inactive in assay [4], in assay [5], in assay [8], in assay [9], in [10] and in assay [11]. Also, the call in assay [13], in [15], in assay [16], in assay [17], in assay [18] and in [19] was inactive.

For the compound `Oc1ccc(C(c2ccc(O)cc2)C(Cl)(Cl)Cl)cc1`, the outcome in assay [1], in [2], in assay [3], in assay [4], in assay [5] and in [7] was inactive. The compound was called inactive in [9], in assay [10], in [11], in [12], in [13] and in assay [15]. The outcome in assay [16], in [17], in [18], in assay [19] and in assay [20] was inactive.
